The text below walks through data of PubChem BioAssay.

Each structure is given as a SMILES string. Records with an inconclusive call do not appear. Active and inactive are the calls of the source.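 The calls were made as follows, unless noted: active = viability increase at or above a cutoff of the median across tested compounds plus 3 SD (cut at about 8.5% in these data, passing the limit was not always enough); inconclusive = some gains above the cutoff, reason not given; inactive = the rest.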

In assay [1] the target is Pantothenate synthetase (Mycobacterium tuberculosis (strain ATCC 25618 / H37Rv)) (UniProt P9WIL5). The experiment in a line: Coupled enzyme confirmation of inhibitors against recombinant Mtb PanC (AID 375; call rule not given here;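 also: 0% = full reaction with vehicle and 100% = no enzyme background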). The settings on record: coupled enzyme assay; at 10 µM, stronger effect = higher value.
A short description of assay [2]: Her2 expression decrease, cell viability multiplex – SKBR3 breast tumor cells, AlphaScreen, ATP viability, primary screen (AID 461;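 active = Her2 level under about 52% in both replicate screens, with viability over 70% of control, limit read from the data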;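 as to Her2 level: lower value means less Her2 protein in the cells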;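 as to viability: percent of carrier control wells set as 100% viability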). The note with it: SKBR3 Her2 protein level, 18-24 h, measured here: SKBR3 viability, ATP luminescence, at 10 µM. In general terms: In Alpha technology, singlet oxygen from a donor bead excites a nearby acceptor bead.
The target of assay [3] is Receptor tyrosine-protein kinase erbB-2 (Homo sapiens) (UniProt P04626). Described as above. The settings on record: 18-24 h, at 10 µM, stronger effect = lower value.
A short description of assay [4]: reduced viability of SK-BR-3 breast cancer cells – cell-based, 24 h, human, pilot screen (AID 572;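 active = viability at or below 10% of carrier control in both of two separate runs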;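 also: compound exposure lasted between 18 and 24 h rather than exactly 24 h; 100% = carrier-treated control wells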). The settings on record: SK-BR-3 viability, CellTiter-Glo luminescence, at 10 µM, stronger effect = lower value. (ATP-based viability assays read luminescence as a measure of living cells.)
A short description of assay [5]: MRP1 drug-resistance reversers in H69AR cells – cell-based, doxorubicin co-treatment, pilot screen (AID 601;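 active = viability loss from added drug above about 55%, and viability with drug at most 40%, in both replicates, limit read from the data, passing the limit was not always enough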). The note with it: CellTiter-Glo, 72 h, at 10 µM; for differential viability (reversal): stronger effect = higher value.
Assay [6] can be described thus: yeast transport mutant growth inhibition pilot in 384-well plates, post-Golgi transport modulator project (AID 636; in the data active = inhibition above about 31%). The note with it: absorbance 615 nm, about 18 h, stronger effect = higher value.
Assay [7] can be described thus: growth suppression of yeast trafficking mutant, preliminary HTS, modulators of trafficking downstream of Golgi apparatus project, 1536-format plate, OD 615 nm (AID 637; in the data active = inhibition above about 30%). The note with it: yeast transport mutant growth, absorbance 615 nm, 18 h; stronger effect = higher value.
Assay [8] in a line: S. cerevisiae growth inhibition in permissive medium (OD615), pilot counter-assay for S. cerevisiae lifespan shortening project, permissive growth control (AID 705;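 active = growth inhibition above 25% in both replicates, a cutoff set 3 SD above the mean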). The note with it: OD615, 24 h, at 10 µM, stronger effect = higher value.
Assay [9] is described as follows: S. cerevisiae growth inhibition in restrictive medium, OD615, pilot screen, restrictive growth control, yeast lifespan reduction project (AID 706;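 active = growth inhibition above a set limit, 3 SD over mean compound inhibition, in both replicates, cut at about 43% in these data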;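 also: modified DeaD lifespan yeast strain shifted to restrictive glucose medium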). The note with it: OD615, 48 h, at 10 µM, stronger effect = higher value.
Assay [10] is described as follows: doxorubicin toxicity protection in MRP-1 cells – H69AR cells, CellTiter-Glo, duplicate, MRP-1 activator project, pilot screen (AID 807).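 Also: compound pretreatment 18-22 h then 72 h combined with doxorubicin; 0% = doxorubicin alone and 100% = vehicle without doxorubicin.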 The note with it: H69AR viability with doxorubicin, CellTiter-Glo luminescence; at 10 µM; stronger effect = higher value.
A short description of assay [11]: viability of HCT116 without oncogenic beta-catenin – human colon tumor cells, pilot screen (AID 823;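 active = cell viability at or below a set limit in both duplicate runs, the limit being the all-compound median minus 4 SD, cut at about 23% in these data, passing the limit was not always enough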;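 also: 0% = wells killed by 20 µM Hyamine and 100% = untreated DMSO cell wells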). The note with it: HCT116 beta-catenin knockout viability, CellTiter-Glo, 60 h; at 10 µM; stronger effect = lower value.
Assay [12] can be described thus: viability of PTEN-null HCT116 cells – cell-based, HCT116 clonal line, CellTiter-Glo, pilot screen (AID 824;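 active = viability at or below 27.92% in each of two runs, the all-compound median minus 4 SD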;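 also: 0% = 20 µM Hyamine control and 100% = vehicle cell control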). The settings on record: HCT116 PTEN-deleted viability, 60 h, at 10 µM, stronger effect = lower value.
The nature of assay [13]: RAM pathway blockade in budding yeast – dse1pr::URA3 reporter, 5-FOA selection, pilot screen (AID 869;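 active = inhibition over a set limit, the all-compound mean plus 3 SD, in both replicate runs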;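 also: 0% = DMSO wells with no growth and 100% = 10 µM 1-NA-PP1 with full growth; RAM network block rescues cells from 5-FOA so hits raise OD615 growth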). The settings on record: S. cerevisiae dse1pr::URA3 5-FOA growth, OD615, 2 d, at 10 µM, stronger effect = higher value.
Assay [14] can be described thus: RAM signaling pathway blockade in yeast – S. cerevisiae, Pdr1DBD-CYC8 efflux-inhibited sensitized strain, primary screen (AID 1298;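 active = RAM network inhibition above 8.4% in each of two replicates, 3 SD over the compound average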;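 also: 0% = DMSO untreated cells without growth and 100% = 10 µM 1-NA-PP1 full growth; higher means more yeast growth rescued from 5-FOA killing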). The note with it: S. cerevisiae cbk1-as DSE1-URA3 strain, 5-FOA growth OD615, 2 d; at 50 µM; stronger effect = higher value.
Assay [15] can be described thus: HUVEC growth inhibition – cell-based, human, primary screen (AID 575;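 active = viability at or below 30% in both replicate assays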;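 also: 100% = median of untreated cell wells with 0.1% DMSO on each plate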). The settings on record: HUVEC proliferation, CellTiter-Glo luminescence, 72 h; at 10 µM; stronger effect = lower value.
A short description of assay [16]: H69AR cell proliferation blockers – human, duplicate replicates, primary screen (AID 580;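 active = viability at or under a set limit in both replicates, limit being median viability minus 3 SD, cut at about 48% in these data, passing the limit was not always enough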;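 also: 100% = mean luminescence of untreated wells and 0% = no signal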). The settings on record: H69AR lung tumor cells viability, ATP luminescence, 72 h; at 10 µM; stronger effect = lower value.
Setting [17] is: H69AR cells + 2 uM doxorubicin, measured here: viability with 2 uM doxorubicin, stronger effect = lower value.
Where [18] appears, read: H69AR cells, compound alone cytotoxicity.

Receptor tyrosine-protein kinase erbB-2 (Homo sapiens), sequence (P04626 whole entry, looked up): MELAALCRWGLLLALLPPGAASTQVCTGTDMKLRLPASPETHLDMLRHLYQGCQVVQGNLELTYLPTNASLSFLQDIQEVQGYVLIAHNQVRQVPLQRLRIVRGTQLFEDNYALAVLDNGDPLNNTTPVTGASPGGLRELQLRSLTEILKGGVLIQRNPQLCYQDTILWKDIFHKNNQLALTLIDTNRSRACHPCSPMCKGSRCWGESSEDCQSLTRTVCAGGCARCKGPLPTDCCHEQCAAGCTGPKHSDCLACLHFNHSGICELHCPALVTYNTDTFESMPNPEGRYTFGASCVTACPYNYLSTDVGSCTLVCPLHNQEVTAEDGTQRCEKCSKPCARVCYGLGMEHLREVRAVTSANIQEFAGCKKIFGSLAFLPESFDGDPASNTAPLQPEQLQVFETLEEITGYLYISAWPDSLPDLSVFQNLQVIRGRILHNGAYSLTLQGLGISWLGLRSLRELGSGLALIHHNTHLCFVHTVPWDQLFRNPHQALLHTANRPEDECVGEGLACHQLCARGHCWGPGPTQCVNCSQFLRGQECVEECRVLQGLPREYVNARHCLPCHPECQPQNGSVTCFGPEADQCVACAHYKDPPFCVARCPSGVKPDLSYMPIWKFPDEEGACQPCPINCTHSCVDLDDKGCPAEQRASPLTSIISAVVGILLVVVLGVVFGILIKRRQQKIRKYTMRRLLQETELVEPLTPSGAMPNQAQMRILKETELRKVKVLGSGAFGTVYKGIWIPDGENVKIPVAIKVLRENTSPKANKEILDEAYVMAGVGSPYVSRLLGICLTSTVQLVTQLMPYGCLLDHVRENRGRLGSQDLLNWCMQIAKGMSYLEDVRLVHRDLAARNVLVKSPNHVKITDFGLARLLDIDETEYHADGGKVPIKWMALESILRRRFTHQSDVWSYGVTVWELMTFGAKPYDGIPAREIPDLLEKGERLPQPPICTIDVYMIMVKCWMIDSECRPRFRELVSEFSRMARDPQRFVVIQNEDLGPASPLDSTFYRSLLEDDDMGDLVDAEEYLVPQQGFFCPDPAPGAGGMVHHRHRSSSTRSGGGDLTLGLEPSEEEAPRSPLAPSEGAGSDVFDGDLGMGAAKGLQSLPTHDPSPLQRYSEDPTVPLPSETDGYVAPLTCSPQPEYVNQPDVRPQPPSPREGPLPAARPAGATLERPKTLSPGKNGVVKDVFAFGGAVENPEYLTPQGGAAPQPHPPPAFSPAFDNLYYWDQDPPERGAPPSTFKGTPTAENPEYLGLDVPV
Pantothenate synthetase (Mycobacterium tuberculosis (strain ATCC 25618 / H37Rv)), sequence (P9WIL5 whole entry, looked up): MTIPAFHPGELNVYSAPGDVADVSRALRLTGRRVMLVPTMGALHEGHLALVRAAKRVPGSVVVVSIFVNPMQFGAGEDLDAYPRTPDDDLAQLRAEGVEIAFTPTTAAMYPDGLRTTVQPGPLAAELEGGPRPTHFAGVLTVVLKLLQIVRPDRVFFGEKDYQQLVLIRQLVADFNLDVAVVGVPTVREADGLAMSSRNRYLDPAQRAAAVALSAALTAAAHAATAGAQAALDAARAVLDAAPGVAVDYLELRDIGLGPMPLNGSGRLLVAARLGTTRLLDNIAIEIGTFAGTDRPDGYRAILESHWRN

Usually inhibition stands for the drop in the measured response relative to a control, in per cent. As usually defined, the viability is a read-out of living cells in per cent, often relative to untreated cells. Regarding `Cc1cccc(N2CCc3c2nc2ccccc2c3N)c1`, the inhibition is 0% (inactive) in assay [1], -2.53% (inactive) in assay [6], 7.67% (inactive) in assay [7] and 3.02% (inactive) in assay [13]. The viability in assay [2] was 84.5%; in [4], 84.5% (inactive); in assay [5] (setting [17]), 63.9%; in assay [5] (setting [18]) it was 49.8%; in [11], 36.4% (inactive); in assay [12], 44.5% (inactive). Moreover, in [3], the Her2 level is 86% (inactive). The differential viability (reversal) in assay [5] (H69AR cells + 2 uM doxorubicin) is -14.1% (inactive). In addition, the growth inhibition in assay [8] is -1.63% (inactive); in assay [9], -0.635% (inactive). Also, in [10], the viability increase is -6.21% (inactive). The RAM network inhibition in [14] is 4.96% (inactive).

In the case of `CC(=O)Nc1ccc(OC(=O)c2ccccc2N)cc1`, the inhibition is 0% (inactive) in assay [1], -0.13% (inactive) in [6], -9.5% (inactive) in [7] and 1.02% (inactive) in assay [13]. In addition, the viability was 100% in assay [2]; 100% (inactive) in [4]; 93.5% (inactive) in assay [15]; 99.3% (inactive) in assay [16]; 90.1% in assay [5] (setting [17]); 99.3% in [5] (setting [18]). Also, the values for the viability in assay [11] and in assay [12] were 107% (inactive) and 102% (inactive), respectively. Besides, the Her2 level in [3] is 118% (inactive). Also, the differential viability (reversal) in assay [5] (H69AR cells + 2 uM doxorubicin) is 9.29% (inactive). Moreover, the growth inhibition is -7.19% (inactive) in assay [8] and -9.05% (inactive) in [9]. Besides, the viability increase in [10] is 1.42% (inactive). The RAM network inhibition in assay [14] is 0.27% (inactive).

Regarding `CCCCNC(=O)c1c(N)n(CCCOC)c2nc3ccccc3nc12`, the inhibition is 0% (inactive) in assay [1], 1.1% (inactive) in [6], 5.24% (inactive) in [7] and 0.37% (inactive) in [13]. The viability in assay [2] was 89%; in assay [4], 89% (inactive); in assay [15], 71.8% (inactive); in assay [5] (setting [17]), 79.4%; in [5] (setting [18]) it was 54%; in [11] it was 68.5% (inactive). For the same compound, in assay [12], the viability was 67.8% (inactive). Besides, in assay [3], the Her2 level is 82% (inactive). Besides, the differential viability (reversal) in [5] (H69AR cells + 2 uM doxorubicin) is -25.4% (inactive). Also, the values for the growth inhibition in [8] and in [9] were 1.92% (inactive) and -1.88% (inactive), respectively. The viability increase in [10] was -6.16% (inactive). Moreover, in [14], the RAM network inhibition is -3.2% (inactive).

For `CCOC(=O)c1c(C)n(Cc2ccco2)c2ccc(OC)cc12`, the growth inhibition in [8] is 3.7% (inactive); in assay [9], 0.26% (inactive). In [10], the viability increase is -4.85% (inactive). Also, the viability in [11] is 84.4% (inactive); in assay [12] it was 85.8% (inactive). Moreover, the inhibition in assay [13] was 0.59% (inactive). The RAM network inhibition in assay [14] is 3.6% (inactive).

Turning to `CC1(C)CN=C(Nc2ccc(F)c(F)c2)S1`, the growth inhibition was -7.04% (inactive) in assay [8] and -4.74% (inactive) in assay [9]. For the same compound, the viability increase in assay [10] is 0.98% (inactive). Moreover, the viability in assay [11] is 111% (inactive); in assay [12], 101% (inactive). The inhibition in assay [13] was 0.8% (inactive). In assay [14], the RAM network inhibition was 6.13% (inactive).

On to `O=C(NC1(C(F)(F)F)Oc2ccccc2O1)N1CCC2(CC1)OCCO2`, for which the growth inhibition in [8] was -4.29% (inactive); in assay [9] it was 1.45% (inactive). Also, the viability increase in assay [10] is -5.11% (inactive). Further, the viability in assay [11] was 51.5% (inactive); in [12], 79.8% (inactive). The inhibition in assay [13] was 0.465% (inactive). Also, the RAM network inhibition in assay [14] was 0.45% (inactive).

With `O=C(C(Cc1ccccc1)NS(=O)(=O)c1ccc(F)cc1)N1CCC2(CC1)OCCO2` (centres undefined), the inhibition in assay [1] is 0% (inactive); in assay [6] it was -0.13% (inactive); in assay [7], -0.16% (inactive); in assay [13] it was -0.725% (inactive). Also, the viability in assay [4] is 95% (inactive); in assay [15], 94.2% (inactive); in [16] it was 79% (inactive); in assay [5] (setting [17]), 63.4%; in [5] (setting [18]), 79%; in [11] it was 95.4% (inactive). In addition, the viability in [12] was 93.5% (inactive). Moreover, the differential viability (reversal) in [5] (H69AR cells + 2 uM doxorubicin) is 15.6% (inactive). In addition, the growth inhibition is -6.55% (inactive) in assay [8] and -17.2% (inactive) in [9]. In assay [10], the viability increase was -3.5% (inactive). Besides, the RAM network inhibition in [14] is 0.31% (inactive).

For `O=P(OCC(F)(F)C(F)F)(N1CCCCC1)N1CCCCC1`, the inhibition in [1] is 3% (inactive); in [6] it was 2.67% (inactive); in [7], -7.9% (inactive); in assay [13] it was 0.595% (inactive). Also, the viability is 104% in assay [2]; 104% (inactive) in [4]; 106% (inactive) in assay [15]; 117% (inactive) in assay [16]; 99.9% in [5] (setting [17]); 117% in [5] (setting [18]). For the same compound, the results for the viability in [11] and in [12] were 89% (inactive) and 95.5% (inactive), respectively. In addition, the Her2 level in assay [3] is 108% (inactive). The differential viability (reversal) in assay [5] (H69AR cells + 2 uM doxorubicin) is 17.1% (inactive). Moreover, the growth inhibition was -8.86% (inactive) in assay [8] and -5.09% (inactive) in assay [9]. The viability increase in assay [10] is -0.61% (inactive). In assay [14], the RAM network inhibition was 3.2% (inactive).

`CN(C)C(=O)Oc1ccc(C(=O)c2ccccc2)cc1`: the growth inhibition is -2.66% (inactive) in assay [8] and 5.16% (inactive) in assay [9]. Moreover, the viability increase in assay [10] was 1.59% (inactive). Further, the viability was 101% (inactive) in [11] and 95.1% (inactive) in [12]. Further, the inhibition in assay [13] is 0.43% (inactive). For the same compound, the RAM network inhibition in assay [14] was 0.92% (inactive).

For `CCc1ccc(OCCCN=C(C)c2c(O)n(C)c(=O)n(C)c2=O)cc1`, the inhibition in assay [1] was 0% (inactive); in assay [6], -1.95% (inactive); in [7] it was 1.83% (inactive); in assay [13], 0.12% (inactive). For the same compound, the viability in assay [2] was 92%; in assay [4], 92% (inactive); in assay [15] it was 77.7% (inactive); in assay [16], 85.1% (inactive); in assay [5] (setting [17]), 83.8%; in assay [5] (setting [18]), 85.1%. Further, the viability in [11] was 77.3% (inactive); in assay [12], 80.8% (inactive). Moreover, in assay [3], the Her2 level is 85.5% (inactive). For the same compound, in [5] (H69AR cells + 2 uM doxorubicin), the differential viability (reversal) is 1.31% (inactive). The results for the growth inhibition in assay [8] and in assay [9] were -6.49% (inactive) and -4.79% (inactive), respectively. Besides, in assay [10], the viability increase is 0.23% (inactive). Further, the RAM network inhibition in assay [14] is -0.72% (inactive).

`CCCCCCOc1ccc(CN2CCN(C)CC2)cc1`: the inhibition is 0% (inactive) in assay [1], -5.06% (inactive) in assay [6], 3.44% (inactive) in assay [7] and -0.45% (inactive) in assay [13]. The viability in assay [2] is 83.5%; in assay [4], 83.5% (inactive); in assay [15] it was 61.5% (inactive); in assay [16], 77.2% (inactive); in assay [5] (setting [17]) it was 70.5%; in assay [5] (setting [18]), 77.2%. Moreover, the viability in assay [11] was 47.7% (inactive); in assay [12] it was 49% (inactive). In assay [3], the Her2 level is 87% (inactive). In assay [5] (H69AR cells + 2 uM doxorubicin), the differential viability (reversal) is 6.76% (inactive). Further, the results for the growth inhibition in assay [8] and in assay [9] were -13.5% (inactive) and -20.8% (inactive), respectively. In addition, the viability increase in assay [10] was -5.38% (inactive). The RAM network inhibition in assay [14] is 0.09% (inactive).
